Test results: PubChem BioAssay AID1159580 (chemical genetic matrix, 2015)
About 2,000 (36%) of roughly 5,500 compounds were called active. About 18% were inconclusive and are not listed. The list shows a part of the results. Unmarked numbers belong to inactive results. Rule as the data show it: active = normalized growth mostly below about 0.91 (no sharp cut-off); inconclusive = no clear call, values can overlap the other calls; inactive = mostly above about 0.92.

Test: chemical genetic growth profiling, strain panel (AID 1159580);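 also: tested at 20 µM; growth read once vehicle control cultures reached saturation at 30 °C; 1 = growth at the plate median or of vehicle wells; lower values mean less growth of the strain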
Details: S. cerevisiae deletion strains, growth OD

CC1(C)CC[C@@]2(C(=O)O)C(C1)C1=CCC3[C@@]4(C)CC[C@H](O)C(C)(C)C4CC[C@@]3(C)[C@]1(C)C[C@@H]2O (stereo not given in full)
normalized growth (locus YAL013W, strain DEP1, active compounds read low): 1.02 | normalized growth (locus YAL021C, strain ccr4, active compounds read low): 1.01 | normalized growth (locus YAL026C, strain drs2, active compounds read low): 1.01 | normalized growth (locus YAL030W, strain snc1, active compounds read low): 1.01 | normalized growth (locus YBL061C, strain skt5, active compounds read low): 1.03 | normalized growth (locus YBR009C, strain hhf1, active compounds read low): 1.01 | normalized growth (locus YBR021W, strain FUR4, active compounds read low): 0.996 | normalized growth (locus YBR023C, strain chs3, active compounds read low): 1.02 | normalized growth (locus YBR171W, strain sec66, active compounds read low): 1.02 | normalized growth (locus YBR229C, strain ROT2, active compounds read low): 1.03 | normalized growth (locus YBR231C, strain swc5, active compounds read low): 1.03 | normalized growth (locus YBR279W, strain paf1, active compounds read low): 1.02 | normalized growth (locus YCL011C, strain gbp2, active compounds read low): 1.02 | normalized growth (locus YCL016C, strain dcc1, active compounds read low): 1.02 | normalized growth (locus YCL029C, strain bik1, active compounds read low): 0.992 | normalized growth (locus YCL061C, strain MRC1, active compounds read low): 1.01 | normalized growth (locus YCL069W, strain vba3, active compounds read low): 1.01 | normalized growth (locus YCR088W, strain abp1, active compounds read low): 1.01 | normalized growth (locus YDL005C, strain med2, active compounds read low): 1.01 | normalized growth (locus YDL035C, strain GPR1, active compounds read low): 1 | normalized growth (locus YDL040C, strain nat1, active compounds read low): 1.02 | normalized growth (locus YDL074C, strain BRE1, active compounds read low): 1 | normalized growth (locus YDL101C, strain DUN1, active compounds read low): 0.827 (active) | normalized growth (locus YDL185W, strain tfp1, active compounds read low): 1.02 | normalized growth (locus YDL192W, strain arf1, active compounds read low): 1.05 | normalized growth (locus YDR001C, strain nth1, active compounds read low): 1.01 | normalized growth (locus YDR069C, strain doa4, active compounds read low): 1.05 | normalized growth (locus YDR101C, strain arx1, active compounds read low): 1.02 | normalized growth (locus YDR137W, strain rgp1, active compounds read low): 0.828 (active) | normalized growth (locus YDR150W, strain NUM1, active compounds read low): 1.03 | normalized growth (locus YDR159W, strain sac3, active compounds read low): 0.953 | normalized growth (locus YDR162C, strain NBP2, active compounds read low): 1.01 | normalized growth (locus YDR195W, strain ref2): 0.952 | normalized growth (locus YDR297W, strain sur2, active compounds read low): 1.01 | normalized growth (locus YDR318W, strain mcm21, active compounds read low): 1.03 | normalized growth (locus YDR334W, strain swr1, active compounds read low): 1.01 | normalized growth (locus YDR335W, strain msn5, active compounds read low): 1.02 | normalized growth (locus YDR388W, active compounds read low): 1.03 | normalized growth (locus YDR392W, strain spt3, active compounds read low): 1.01 | normalized growth (locus YDR502C, strain sam2, active compounds read low): 1.05 | normalized growth (locus YEL003W, strain gim4, active compounds read low): 1.03 | normalized growth (locus YEL037C, strain rad23, active compounds read low): 1.02 | normalized growth (locus YEL061C, strain CIN8 (second series), active compounds read low): 1.02 | normalized growth (locus YEL061C, strain CIN8, active compounds read low): 1.02 | normalized growth (locus YER015W, strain faa2, active compounds read low): 1.03 | normalized growth (locus YER016W, strain bim1, active compounds read low): 1 | normalized growth (locus YER110C, active compounds read low): 1.03 | normalized growth (locus YER111C, strain swi4, active compounds read low): 1.01 | normalized growth (locus YER155C, strain BEM2 (second series), active compounds read low): 1 | normalized growth (locus YER155C, strain BEM2, active compounds read low): 1.03 | normalized growth (locus YER167W, strain BCK2, active compounds read low): 1.04 | normalized growth (locus YFR010W, strain ubp6, active compounds read low): 1.04 | normalized growth (locus YGL078C, strain dbp3, active compounds read low): 1.03 | normalized growth (locus YGL086W, strain mad1, active compounds read low): 1.22 [resistant] (active) | normalized growth (locus YGL167C, strain pmr1, active compounds read low): 1.01 | normalized growth (locus YGL173C, strain kem1, active compounds read low): 1.01 | normalized growth (locus YGL227W, strain vid30, active compounds read low): 1.01 | normalized growth (locus YGL240W, strain doc1, active compounds read low): 1 | normalized growth (locus YGL248W, strain PDE1, active compounds read low): 1.02 | normalized growth (locus YGL253W, strain hxk2, active compounds read low): 1.02 | normalized growth (locus YGR078C, strain PAC10, active compounds read low): 1.05 | normalized growth (locus YGR135W, strain pre9, active compounds read low): 1.05 | normalized growth (locus YGR252W, strain gcn5, active compounds read low): 1.07 | normalized growth (locus YHR013C, strain ard1, active compounds read low): 1.1 | normalized growth (locus YHR027C, strain rpn1, active compounds read low): 1.02 | normalized growth (locus YHR030C, strain SLT2, active compounds read low): 1.04 | normalized growth (locus YHR079C, strain IRE1 (second series), active compounds read low): 1.01 | normalized growth (locus YHR094C, strain hxt1, active compounds read low): 1.02 | normalized growth (locus YHR129C, strain ARP1, active compounds read low): 1.04 | normalized growth (locus YHR142W, strain chs7, active compounds read low): 1.03 | normalized growth (locus YHR200W, strain rpn10, active compounds read low): 1.04 | normalized growth (locus YIL066C, strain RNR3, active compounds read low): 1.05 | normalized growth (locus YIL073C, strain SPO22, active compounds read low): 1.15 | normalized growth (locus YIL125W, strain kgd1, active compounds read low): 1.02 | normalized growth (locus YIR030C, strain dcg1, active compounds read low): 1.1 [resistant] (active) | normalized growth (locus YJL092W, strain hpr5, active compounds read low): 1.01 | normalized growth (locus YJL095W, strain BCK1 (second series), active compounds read low): 1.01 | normalized growth (locus YJL095W, strain BCK1, active compounds read low): 0.973 | normalized growth (locus YJL115W, strain asf1, active compounds read low): 1.02 | normalized growth (locus YJL129C, strain trk1, active compounds read low): 1.02 | normalized growth (locus YJL134W, strain LCB3, active compounds read low): 1.02 | normalized growth (locus YJL154C, strain vps35, active compounds read low): 1 | normalized growth (locus YJL164C, strain tpk1, active compounds read low): 1.03 | normalized growth (locus YJL166W, strain qcr8, active compounds read low): 1.01 | normalized growth (locus YJL168C, strain set2, active compounds read low): 1.04 | normalized growth (locus YJL187C, strain SWE1 (second series), active compounds read low): 1.02 | normalized growth (locus YJL187C, strain SWE1, active compounds read low): 1.01 | normalized growth (locus YJR043C, strain POL32, active compounds read low): 1.02 | normalized growth (locus YKL009W, strain mrt4, active compounds read low): 1.16 [resistant] (active) | normalized growth (locus YKL068W, active compounds read low): 1.19 [resistant] (active) | normalized growth (locus YKL085W, strain MDH1 (second series), active compounds read low): 1.24 [resistant] (active) | normalized growth (locus YKL085W, strain MDH1, active compounds read low): 1.24 [resistant] (active) | normalized growth (locus YKL160W, strain elf1, active compounds read low): 0.995 | normalized growth (locus YKL190W, strain CNB1, active compounds read low): 1.03 | normalized growth (locus YKR001C, strain vps1, active compounds read low): 1.03 | normalized growth (locus YKR026C, strain gcn3, active compounds read low): 0.988 | normalized growth (locus YKR091W, strain srl3, active compounds read low): 1.01 | normalized growth (locus YLL001W, strain dnm1, active compounds read low): 1.02 | normalized growth (locus YLL026W, active compounds read low): 1.01 | normalized growth (locus YLL041C, strain sdh2, active compounds read low): 1.01 | normalized growth (locus YLR027C, strain aat2, active compounds read low): 1.02 | normalized growth (locus YLR039C, strain RIC1, active compounds read low): 0.866 | normalized growth (locus YLR058C, strain SHM2, active compounds read low): 1.03 | normalized growth (locus YLR102C, strain apc9, active compounds read low): 1.02 | normalized growth (locus YLR221C, strain rsa3, active compounds read low): 1.02 | normalized growth (locus YLR258W, strain gsy2, active compounds read low): 1.01 | normalized growth (locus YLR262C, strain YPT6 (second series), active compounds read low): 0.871 | normalized growth (locus YLR262C, strain YPT6, active compounds read low): 0.827 | normalized growth (locus YLR268W, strain sec22, active compounds read low): 1.01 | normalized growth (locus YLR320W, strain mms22, active compounds read low): 1.02 | normalized growth (locus YLR330W, strain CHS5, active compounds read low): 1.03 | normalized growth (locus YLR342W, strain FKS1 (second series), active compounds read low): 0.97 | normalized growth (locus YLR342W, strain FKS1, active compounds read low): 1.02 | normalized growth (locus YLR357W, strain rsc2, active compounds read low): 1 | normalized growth (locus YLR370C, strain arc18, active compounds read low): 1.02 | normalized growth (locus YLR371W, strain rom2, active compounds read low): 1.01 | normalized growth (locus YLR384C, strain iki3, active compounds read low): 1.02 | normalized growth (locus YLR418C, strain cdc73, active compounds read low): 1.19 [resistant] (active) | normalized growth (locus YML016C, strain PPZ1, active compounds read low): 1.03 | normalized growth (locus YML032C, strain rad52, active compounds read low): 1.02 | normalized growth (locus YML120C, strain ndi1, active compounds read low): 1.02 | normalized growth (locus YML124C, strain tub3, active compounds read low): 1.05 | normalized growth (locus YMR058W, strain fet3, active compounds read low): 1.03 | normalized growth (locus YMR078C, strain ctf18, active compounds read low): 1.03 | normalized growth (locus YMR125W, strain sto1, active compounds read low): 1.03 | normalized growth (locus YMR129W, active compounds read low): 1.02 | normalized growth (locus YMR205C, strain PFK2, active compounds read low): 0.984 | normalized growth (locus YMR223W, strain ubp8, active compounds read low): 1.01 | normalized growth (locus YMR231W, strain pep5, active compounds read low): 1.01 | normalized growth (locus YMR307W, strain GAS1, active compounds read low): 0.909 | normalized growth (locus YNL067W, strain RPL9B, active compounds read low): 1.02 | normalized growth (locus YNL071W, strain lat1, active compounds read low): 1.01 | normalized growth (locus YNL128W, strain TEP1, active compounds read low): 0.874 | normalized growth (locus YNL153C, strain GIM3, active compounds read low): 1.02 | normalized growth (locus YNL209W, strain ssb2, active compounds read low): 1.03 | normalized growth (locus YNL233W, strain BNI4, active compounds read low): 1.03 | normalized growth (locus YNL248C, strain rpa49, active compounds read low): 1.01 | normalized growth (locus YNL250W, strain rad50, active compounds read low): 1.04 | normalized growth (locus YNL271C, strain bni1, active compounds read low): 1.02 | normalized growth (locus YNL298W, strain CLA4, active compounds read low): 1.02 | normalized growth (locus YNL307C, strain MCK1, active compounds read low): 1.05 | normalized growth (locus YNL322C, strain KRE1 (second series), active compounds read low): 0.998 | normalized growth (locus YNR049C, strain mso1, active compounds read low): 1.01 | normalized growth (locus YNR052C, strain pop2, active compounds read low): 1.03 | normalized growth (locus YOL006C, strain TOP1, active compounds read low): 1.17 | normalized growth (locus YOL012C, strain htz1): 1.06 | normalized growth (locus YOL147C, strain pex11, active compounds read low): 1.03 | normalized growth (locus YOR001W, strain rrp6, active compounds read low): 1 | normalized growth (locus YOR061W, strain CKA2, active compounds read low): 1 | normalized growth (locus YOR069W, strain VPS5, active compounds read low): 1.01 | normalized growth (locus YOR070C, strain gyp1, active compounds read low): 1.03 | normalized growth (locus YOR080W, strain dia2, active compounds read low): 1.01 | normalized growth (locus YOR083W, strain WHI5, active compounds read low): 0.996 | normalized growth (locus YOR106W, strain vam3, active compounds read low): 1 | normalized growth (locus YOR136W, strain idh2, active compounds read low): 1.04 | normalized growth (locus YOR144C, strain elg1, active compounds read low): 1.03 | normalized growth (locus YOR184W, strain ser1, active compounds read low): 1 | normalized growth (locus YOR265W, strain rbl2, active compounds read low): 1.03 | normalized growth (locus YOR270C, strain vph1, active compounds read low): 1.11 | normalized growth (locus YOR290C, strain snf2, active compounds read low): 0.991 | normalized growth (locus YOR316C, strain cot1, active compounds read low): 1.03 | normalized growth (locus YPL051W, strain arl3, active compounds read low): 0.99 | normalized growth (locus YPL078C, strain atp4, active compounds read low): 1.02 | normalized growth (locus YPL106C, strain sse1, active compounds read low): 1.03 | normalized growth (locus YPL240C, strain hsp82, active compounds read low): 1.01 | normalized growth (locus YPR119W, strain clb2, active compounds read low): 1.03 | normalized growth (locus YPR141C, strain kar3, active compounds read low): 1.05 | normalized growth (locus YPR163C, strain tif3, active compounds read low): 1.05 | normalized growth (locus YPR167C, strain met16, active compounds read low): 1.04 | normalized growth (strain wtn01, active compounds read low): 1.05
